Reference: PubChem BioAssay AID372 (MTDP, 2006)
About 770 (0.77%) of roughly 100,000 compounds were called active. The sample as a whole holds a higher share of actives than the screen did. A number with no mark means an inactive call. Cut-off read from the data, not from the text of the source: active = inhibition above about 50%; inactive = the rest.

What follows are molecules tested against Gag-Pol polyprotein (Human immunodeficiency virus type 1 group M subtype B (isolate HXB2)) (UniProt P04585) (assay: RNase H inhibition, HIV 1 Gag Pol polyprotein, FRET biochemical assay, screening (AID 372)). Details: HIV-1 RT RNase H, FRET RNA/DNA substrate fluorescence; at 10 µM; active compounds read high.

Structure (SMILES) | inhibition
CCOc1ccc(N(CC(=O)Nc2cccc(Br)c2)S(C)(=O)=O)cc1 | 12%
O=C(COc1ccccc1Cl)Nc1ccc2nn(-c3ccccc3)nc2c1 | 53% (active)
CCOc1cc(/C=C2/SC(=S)NC2=O)cc([N+](=O)[O-])c1OCCCOc1ccc(Cl)cc1 | 27%
Cc1ccc(/C=C2/SC(=O)N(CO)C2=O)cc1 | 0%
CC(C)(C)c1ccc(Oc2ccc3noc4c3c2C(=O)c2ccccc2-4)cc1 | 50% (active)
CCN(CC)C(=O)c1sc(NC(=O)c2cc(OC)cc(OC)c2)c(C(=O)OC)c1C | 10%
COc1ccc(-c2nc3cc(NC(=S)NC(=O)c4ccccc4Cl)ccc3o2)cc1Cl | 45%
COc1ccc(CN2CCN(Cc3ccccc3C(F)(F)F)CC2)cc1Br | 4%
COc1ccc(C(=O)Nc2ccc3nn(-c4ccccc4)nc3c2)cc1[N+](=O)[O-] | 18%
Cc1ccc(C(=O)Nc2ccc(I)cc2)o1 | 0%
Cc1cccc(NC(=O)c2ncn[nH]2)c1C | 0%
COc1ccc(C(=O)Nc2ccc(NC(C)=O)cc2)cc1[N+](=O)[O-] | 5%
COc1ccc(-n2cccc2/C=C2/SC(=O)N(C)C2=O)cc1 | 53% (active)
O=C1NC(=O)N(Cc2ccco2)C(=O)/C1=C\c1cn(Cc2cccc(F)c2)c2ccccc12 | 57% (active)
O=C(NNc1nc(Nc2ccccc2)nc(N2CCOCC2)n1)Nc1ccc(Cl)cc1 | 72% (active)
COc1ccc(-c2csc(/C(C#N)=C\Nc3cc(Cl)ccc3Cl)n2)cc1OC | 40%
O=C(/C=C/c1ccco1)Nc1ccc2oc(-c3ccccc3)nc2c1 | 15%
CCCOC(=O)CSc1nc(C)cc(C)c1C#N | 10%
O=C(NC(=S)Nc1ccc(S(=O)(=O)Nc2nccs2)cc1)c1sc2ccccc2c1Cl | 70% (active)
COc1cccc(C(=O)NCc2ccccc2OC)c1 | 2%
COc1ccc(C)cc1NC(=O)C(=O)NCc1cccnc1 | 40%
COc1cc(/C=C2\SC(=S)NC2=O)ccc1OS(=O)(=O)c1ccc(C)cc1 | 24%
CC(C)Nc1nc(-c2cccnc2)nc2ccccc12 | 8%
CN1C(=O)/C(=C\c2cccc(OCc3ccc(Cl)cc3Cl)c2)SC1=S | 11%

Structure (SMILES) | inhibition
COc1cccc(-c2csc(/C(C#N)=C\Nc3cc(OC)c(Cl)cc3OC)n2)c1 | 16%
COC(=O)c1c(NC(=O)c2ccccc2C)sc2c1CCC(C)C2 (stereo unspecified) | 12%
COc1ccc(N2N=C(c3ccc(C)cc3)CC2c2cccs2)cc1 (stereo unspecified) | 6%
COc1ccccc1S(=O)(=O)CC(SC#N)c1ccccc1 (stereo unspecified) | 4%
Cc1ccc(/C=C2\SC(=S)N(CCC(=O)Nc3cc([N+](=O)[O-])ccc3O)C2=O)cc1 | 0%
Cc1ccc2c(c1)N(C(=O)CN1C(=O)c3ccccc3C1=O)C(C)(C)c1ssc(=S)c1-2 | 10%
Cc1ccc(/C=C2\SC(=S)N(CCC(=O)Nc3cc(Cl)cc(Cl)c3)C2=O)cc1 | 14%
Cc1ccc2cc(C3=C/C(=C\c4c(Cl)cccc4Cl)C(=O)O3)ccc2c1 | 6%
CSCCNS(=O)(=O)c1ccc(C)c([N+](=O)[O-])c1 | 0%
O=c1[nH]c(=O)n(-c2ccccc2Cl)c(O)c1C=C1C=CC=N1 | 0%
Cc1cc(Br)ccc1N1C(=O)c2ccc(-c3nc4ccccc4c(=O)o3)cc2C1=O | 59% (active)
COc1cc(/C=C/c2nc3ccccc3c(=O)n2-c2ccccc2[N+](=O)[O-])ccc1O | 35%
CN1C(=O)NC(=O)/C(=C/c2ccc(-c3ccc([N+](=O)[O-])cc3Cl)o2)C1=O | 55% (active)
COC(=O)c1ccccc1NC(=O)c1cccc(C)c1 | 4%
O=c1c(O)c(-c2ccc(O)c(O)c2)oc2cc(O)cc(O)c12 | 73% (active)
O=C1NC(=O)N(Cc2ccco2)C(=O)/C1=C\c1ccc(-c2ccc([N+](=O)[O-])cc2)o1 | 17%
O=C(Nc1ccccc1I)c1ccc(C(=O)Nc2ccccc2I)cc1 | 0%
Cc1onc(-c2ccccc2Cl)c1C(=O)N1CCN(c2ccccc2F)CC1 | 0%
Cc1ccc(N(CC(=O)O)S(C)(=O)=O)cc1C | 0%
O=C(CCN1C(=O)/C(=C/c2ccccc2Cl)SC1=S)Nc1ccc(-c2ccccc2)cc1 | 16%
Cc1cc(C)c2oc(-c3ccc(C)c(NC(=S)NC(=O)c4cccc(F)c4)c3)nc2c1 | 0%
COc1ccc(Cl)cc1NC(=O)C(=O)NCc1ccc(C)cc1 | 30%
COc1ccc(CN2C(=O)NC(=O)/C(=C\C=C\c3ccccc3)C2=O)cc1 | 10%
Cc1ccc(N2NC(=O)/C(=C/c3ccc(O)cc3)C2=O)cc1C | 13%

Structure (SMILES) | inhibition
Cc1ccc(N2C(=O)CC(Sc3ccccc3C(=O)O)C2=O)c([N+](=O)[O-])c1 (stereo unspecified) | 0%
Cc1ccc(C(=O)NC(=S)Nc2cc(Cl)cc(Cl)c2)cc1C | 50% (active)
Cc1cc(C)cc(OCCOc2cccc(/C=C3\SC(=S)NC3=O)c2)c1 | 45%
COc1ccc(/C=C2/Sc3ccccc3C2=O)cc1 | 5%
c1ccc(NC2=Nc3cccc4cccc2c34)cc1 | 12%
c1ccc(-c2ccc(Oc3cc(-n4cccn4)ncn3)cc2)cc1 | 11%
CCOC(=O)c1ccc(N2C(=O)C3C(C2=O)C2(c4ccccc4)C(=O)C3(c3ccccc3)C(c3ccc(OC)cc3)=C2c2ccc(OC)cc2)cc1 (stereo unspecified) | 44%
Cc1c(Cl)c(=O)oc2cc(OCC(=O)c3ccc(Cl)cc3)ccc12 | 50% (active)
CCOc1ccc(C(=O)NCc2ccco2)cc1Cl | 6%
O=C(NC(=S)Nc1ccc2oc(-c3ccc(F)cc3)nc2c1)c1ccc(Cl)cc1 | 0%
COc1ccc(OCC(=O)Nc2sc3c(c2C(N)=O)CCCC3)cc1 | 41%
COc1ccc(C(=O)Nc2ccc(NC(=O)c3ccco3)c(OC)c2)cc1Cl | 1%
CCOc1ccc2nc(SCc3ccc(OC)c(F)c3)sc2c1 | 20%
COc1cc([N+](=O)[O-])ccc1NC(=O)c1cccc2ccccc12 | 26%
O=C1NN(c2ccc(Cl)c(Cl)c2)C(=O)/C1=C/c1ccc(O)c(O)c1 | 49%
O=C(Nc1ccc2c(c1)C(=O)c1ccccc1C2=O)c1ccccc1 | 15%
CCCOc1ccccc1/C=N/NC(N)=O | 0%
Cc1ccccc1N1C(=O)NC(=O)/C(=C\c2cccn2-c2ccc(Cl)cc2)C1=O | 42%
CC(=O)N(C)c1ccc(NC(=O)/C=C/c2cccc3ccccc23)cc1 | 53% (active)
CCOc1cc(/C=C2\SC(=S)N(c3ccc(F)cc3)C2=O)ccc1O | 18%
COc1cc(C=O)ccc1OCCCOc1cc(C)c(Cl)cc1C | 21%
O=C(O)c1cc(-c2ccc(C=C3C(=O)c4ccccc4C3=O)o2)ccc1O | 11%
CCCCN1C(=O)c2cccc3c(Cl)ccc1c23 | 44%
O=C(Nc1ccc([N+](=O)[O-])cc1)c1ccc(-c2ccc(Cl)c(Cl)c2)o1 | 50% (active)

Structure (SMILES) | inhibition
COc1ccc(C2CC(c3ccc(Cl)cc3)=NN2c2nc(-c3cccc(N4C(=O)c5ccccc5C4=O)c3)cs2)cc1OC (stereo unspecified) | 53% (active)
O=C(NC(=S)Nc1cccc(-c2nc3cc(Cl)cc(Cl)c3o2)c1)c1cccc(F)c1 | 58% (active)
COc1ccc(C2CC(=O)C3=C(C2)NC(C)=C(C(=O)OCc2ccccc2)C3c2cc(OC)c(OC)c(OC)c2)cc1 (stereo unspecified) | 10%
CC(=O)Nc1ccc(C(=O)Nc2ccc(Cl)cc2Cl)cc1 | 0%
Cc1cc(Cl)ccc1OC(=O)c1ccc(Br)cc1 | 34%
O=C1/C(=C/c2ccc(-c3ccc(Cl)cc3C(=O)O)o2)Sc2ccccc21 | 21%
Cn1c2ccccc2c2nnc(SCCN3CCOCC3)nc21 | 0%
O=C(Nc1cc(C(=O)Nc2ccccc2-c2ccccc2)cc(C(=O)Nc2ccccc2-c2ccccc2)c1)c1ccc([N+](=O)[O-])cc1 | 19%
O=S1(=O)CCC(NC(=S)N/N=C/c2ccc(Cl)c(Cl)c2)C1 (stereo unspecified) | 13%
O=C(CSc1nc2ccccc2o1)c1ccc(-c2ccccc2)cc1 | 14%
Cc1ccc2c(c1)c(N=NC(=O)COc1ccccc1C)c(O)n2C | 20%
Cc1ccc2oc(-c3ccc(C)c(NC(=O)c4cccc(Cl)c4Cl)c3)nc2c1 | 54% (active)
CN1C(=O)CS/C1=N/S(=O)(=O)c1ccc([N+](=O)[O-])cc1 | 10%
COC(=O)c1ccc(/C=C2\N=C(c3ccc(F)cc3)OC2=O)cc1 | 0%
CCc1ccc(OCCCCCCN2CCOCC2)cc1 | 8%
COc1cc(C=C2C(=O)N(C)C(=O)N(C)C2=O)ccc1OCCOc1ccc(C)cc1 | 11%
C=CCc1ccc(OCCOc2cccc(/C=C3\SC(=S)N(CC)C3=O)c2)c(OC)c1 | 26%
C/C(=N\NC(=O)c1cc(C)[nH]n1)c1ccc(N)cc1 | 5%
COc1cccc(N2C(=O)/C(=C/c3ccc(O)c(O)c3)SC2=S)c1 | 75% (active)
COc1cccc(N2C(=O)/C(=C/c3cccc(O)c3)SC2=S)c1 | 29%
O=c1[nH]c(=S)n(-c2ccccc2)c(O)c1/C=C1\C=Nc2ccccc21 | 56% (active)
CCOC(=O)C1=C(C)N=c2s/c(=C\c3ccc(OCc4cccc5ccccc45)c(OCC)c3)c(=O)n2C1c1ccc(OC)c(OC)c1 (stereo unspecified) | 0%
COc1ccccc1C(=S)N1CCOCC1 | 70% (active)
COc1ccc(C(=O)Nc2sc3c(c2C(N)=O)CCCCCC3)cc1OC | 0%
